# Inconclusive results are not listed. Calls of active or inactive are those of the source. Calls follow the shape of the dose curve; as a rule, active = well fitted inhibition curve with a large enough effect; inconclusive = small, poorly fitted or top-dose-only effect; inactive = no such curve, though single readings can be large or run the other way.
# Assay: Acumen qHTS Assay for Inhibitors of the mTORC1 Signaling Pathway in MEF (Tsc2-/-, p53-/-) Cells: Hit Validation;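 also: phospho-rpS6 Ser235/236 immunofluorescence normalized to propidium iodide cell count; nearly all actives have a fitted effect of over 65% in size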;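 as to activity change, negative = inhibition: cells exposed to compound for 24 hours; plate controls were DMSO for no effect and 7.5 nM rapamycin control for full effect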
# Details: Acumen imaging; activity change, negative = inhibition: at 37.3 µM (top of the series)
# Potency is read from the fitted curve at half-maximal effect.
SMILES,"activity change, negative = inhibition",Potency
CCc1nn(CC(=O)NCc2ccccc2)c(=O)c2cccn12,5.81%,–
CCc1ccc(OCC(=O)Nc2ccc3oc(-c4ccc(OC)cc4)nc3c2)cc1,7.33%,–
CCOC(=O)c1[nH]c2ccccc2c1NC(=O)c1ccccc1OCC,–,2.93 µM (active)
Cc1ccc(C)c(NC(=O)c2nc(S(=O)(=O)Cc3ccc(F)cc3)ncc2Cl)c1,-90.5%,–
CCCCNC(=O)CSc1c2c(nc3ccc(Cl)cc13)CCCC2,-28.5%,–
COc1ccc(C2=NS(=O)(=O)N(C)C(C(=O)Nc3ccc(OC(F)(F)F)cc3)=C2)cc1,2.76%,–
NC(=O)c1ccc(-c2nc(-c3ccc4c(c3)OCO4)c(-c3ccccn3)[nH]2)cc1,-5.7%,–
CC(=O)Nc1ccc(NC(=O)c2nc(S(=O)(=O)Cc3ccc(F)cc3)ncc2Cl)cc1,–,2.61 µM (active)
COc1ccc(NC(=O)CSc2nc3ccccc3n2Cc2cccc(OC)c2)cc1,-5.71%,–
CCC(C)n1c(SCc2c(F)cccc2Cl)nc2ccsc2c1=O (stereo not drawn),-45.2%,–
CC(C)CCNC(=O)Nc1ccc2c(c1)N(C)C(=O)c1ccccc1S2,-8.55%,–
O=C(Cn1c(=O)c2ccccc2n(CC(=O)Nc2ccc(Cl)cc2)c1=O)NCCc1ccccc1,0.576%,–
CCN1CCOC(=O)C1CC(=O)Nc1ccc(Br)cc1 (stereo not drawn),-3.02%,–
CCc1ccc(S(=O)(=O)c2nnn(-c3ccc(F)cc3)c2N)cc1,-3.55%,–
COc1cc2ncnc(Nc3ccc(F)c(Cl)c3)c2cc1OCCCN1CCOCC1,-7.44%,–
Cc1cccc(CSCCNC(=O)CN(c2ccccc2)S(=O)(=O)N(C)C)c1,3.74%,–
O=C(CN(CCc1ccccc1)S(=O)(=O)c1ccccc1)NCc1ccc(Cl)cc1,-3.71%,–
Cc1ccc(-c2noc(CCC(=O)N(C)c3ccccc3F)n2)cc1,5.93%,–
COc1ccc(OCc2nc3c4c(-c5ccccc5)c(-c5ccccc5)oc4ncn3n2)cc1,3.1%,–

SMILES,"activity change, negative = inhibition",Potency
Cc1cc(C)c(-c2n[nH]c3c2C(c2ccccc2F)N(Cc2ccco2)C3=O)c(O)c1 (stereo not drawn),2.41%,–
CCOC(=O)c1c(NC(=O)c2nc(S(C)(=O)=O)ncc2Cl)sc(C(C)=O)c1C,–,4.14 µM (active)
CCc1ccc(S(=O)(=O)c2c(C(=O)c3ccc(C)c(C)c3)cnc3ccccc23)cc1,5.96%,–
COc1ccc(OCC(=O)NCc2ccc3c(c2)CCN3C(=O)c2ccccc2)cc1,–,16.5 µM (active)
CCC(C)S(=O)(=O)c1oc(-c2cccs2)nc1S(=O)(=O)c1ccccc1 (stereo not drawn),–,0.927 µM (active)
O=C(CC1(O)C(=O)N(CCc2ccccc2)c2ccc(Br)cc21)c1ccccc1O (stereo not drawn),–,6.56 µM (active)
Cc1cc(NC(=O)c2ccco2)cc(-c2nc3cc(Cl)ccc3o2)c1O,-46.5%,–
CCCCOC(=O)c1ccc(NC(=O)c2sc3nc(C)cc(C)c3c2N)cc1,-72%,–
O=C(NC1CCCCC1)/C(=C/c1ccc(Cl)cc1)NC(=O)c1ccccc1,-5.63%,–
Cn1nnnc1SCCCNCc1ccccc1OCc1ccc(Cl)cc1,-60%,–
CCOc1ccccc1NC(=O)CN1C(=O)C(=O)c2ccccc21,–,18.5 µM (active)
CCOC(=O)Cn1c(=O)c2c(nc(N3CCOCC3)n2Cc2ccccc2)n(C)c1=O,–,2.93 µM (active)
COc1cccc(-c2oc3ccc(C)cc3c(=O)c2O)c1,-44.4%,–
COc1ccc(CCCc2nnc(SCC(=O)Nc3ccc(OC)cc3)o2)cc1,14%,–
CCOC(=O)C1CCN(C(=O)CSc2c3c(nc4ccc(Cl)cc24)CCCC3)CC1,-5.08%,–
Cc1cccc(NC(=O)c2nc(S(C)(=O)=O)ncc2Cl)c1,–,2.07 µM (active)
COc1ccc(-c2nnc(SCC(=O)NCc3ccccc3)nc2-c2ccc(OC)c(OC)c2)cc1OC,–,18.5 µM (active)
COCc1oc2ccc(NS(=O)(=O)c3ccc(C)cc3)cc2c1C(=O)OC,-61.3%,–
COc1ccc(CCN2C(=O)c3[nH]nc(-c4ccccc4O)c3C2c2cccc(OC)c2)cc1 (stereo not drawn),–,5.85 µM (active)

# — PubChem BioAssay AID651784 (National Center for Advancing Translational Sciences (NCATS), 2012)
